# PMC7862700, “An all-to-all approach to the identification of sequence-specific readers for epigenetic DNA modifications on cytosine”
# How the values were obtained:
# Assay in all cases: DAPPL (digital affinity profiling via proximity ligation, sequencing); 10 mM Tris-HCl pH 7.5, 50 mM NaCl, 1 mM DTT, 4% glycerol, room temperature, 30 min; GST-TFs on glutathione beads, 16-mer random dsDNA library, 0.1% formaldehyde crosslink after washing; high values mean tight binding
# FEV = target: T1, FEV (Homo sapiens, UniProt Q99581 1-238); conditions: protein: recombinant; tags: N-terminal GST; dsDNA, one strand shown
# T1 sequence: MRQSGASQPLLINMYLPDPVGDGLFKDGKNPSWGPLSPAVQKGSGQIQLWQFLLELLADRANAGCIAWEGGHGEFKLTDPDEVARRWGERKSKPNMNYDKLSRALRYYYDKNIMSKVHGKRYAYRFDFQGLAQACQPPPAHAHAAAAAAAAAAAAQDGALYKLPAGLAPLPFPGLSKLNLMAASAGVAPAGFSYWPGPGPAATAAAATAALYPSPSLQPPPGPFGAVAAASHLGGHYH
# Outline: (§1)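 In yeast, human transcription factors were expressed with a GST fusion, then pulled down on glutathione beads and given DNA barcodes. Pooled with a tag-only sample, they were exposed to 200 nmole of a 16-mer random double-stranded DNA library (Tris/NaCl/DTT/glycerol buffer, room temperature, 30 min), washed, crosslinked with 0.1% formaldehyde, proximity-ligated using BsaI/T4 ligase for 1 h at 37 °C, PCR-amplified and read on an Illumina NextSeq500. Each hexamer's frequency of reads for a factor, divided by the matching frequency for the tag-only sample, gives the binding signal.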
# ETV5 = ETV5 (Homo sapiens, UniProt P41161 1-510); conditions: protein: recombinant; tags: N-terminal GST; dsDNA, one strand shown
# ETV5, sequence (P41161 whole entry): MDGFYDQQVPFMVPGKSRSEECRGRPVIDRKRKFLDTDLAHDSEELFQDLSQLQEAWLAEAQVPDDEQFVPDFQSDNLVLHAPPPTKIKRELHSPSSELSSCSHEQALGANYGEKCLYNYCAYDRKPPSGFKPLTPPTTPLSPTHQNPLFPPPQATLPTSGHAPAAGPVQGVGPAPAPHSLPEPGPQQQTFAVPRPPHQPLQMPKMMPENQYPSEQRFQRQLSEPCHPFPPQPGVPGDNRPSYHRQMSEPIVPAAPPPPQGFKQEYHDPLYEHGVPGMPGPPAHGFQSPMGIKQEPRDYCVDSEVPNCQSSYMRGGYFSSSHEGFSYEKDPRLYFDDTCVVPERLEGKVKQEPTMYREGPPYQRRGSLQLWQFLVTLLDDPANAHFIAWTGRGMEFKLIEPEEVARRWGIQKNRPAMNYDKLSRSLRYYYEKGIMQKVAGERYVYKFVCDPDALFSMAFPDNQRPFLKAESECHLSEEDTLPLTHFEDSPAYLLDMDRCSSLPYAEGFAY
# Outline: as §1
# HSF1 = HSF1 (Homo sapiens, UniProt Q00613 1-529); conditions: protein: recombinant; tags: N-terminal GST; chain copies: 3; dsDNA, one strand shown
# HSF1, sequence (Q00613 whole entry): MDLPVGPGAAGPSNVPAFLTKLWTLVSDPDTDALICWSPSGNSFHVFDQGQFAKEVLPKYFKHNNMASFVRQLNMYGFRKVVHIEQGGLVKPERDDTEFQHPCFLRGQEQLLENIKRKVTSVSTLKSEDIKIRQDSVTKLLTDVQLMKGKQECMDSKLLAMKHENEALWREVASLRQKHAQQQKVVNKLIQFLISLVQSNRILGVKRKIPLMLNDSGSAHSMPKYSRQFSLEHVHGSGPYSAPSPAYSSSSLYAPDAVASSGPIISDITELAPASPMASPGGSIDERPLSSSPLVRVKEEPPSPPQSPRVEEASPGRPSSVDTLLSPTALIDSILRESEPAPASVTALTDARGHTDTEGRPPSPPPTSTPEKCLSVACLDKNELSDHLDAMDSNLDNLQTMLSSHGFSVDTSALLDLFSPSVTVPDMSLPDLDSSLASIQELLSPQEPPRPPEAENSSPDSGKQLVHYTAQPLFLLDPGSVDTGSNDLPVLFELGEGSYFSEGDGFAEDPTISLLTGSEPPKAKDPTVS
# Outline: as §1
# SPIC = target: T2, SPIC (Homo sapiens, UniProt Q8N5J4 1-248); conditions: protein: recombinant; tags: N-terminal GST; dsDNA, one strand shown
# T2 sequence: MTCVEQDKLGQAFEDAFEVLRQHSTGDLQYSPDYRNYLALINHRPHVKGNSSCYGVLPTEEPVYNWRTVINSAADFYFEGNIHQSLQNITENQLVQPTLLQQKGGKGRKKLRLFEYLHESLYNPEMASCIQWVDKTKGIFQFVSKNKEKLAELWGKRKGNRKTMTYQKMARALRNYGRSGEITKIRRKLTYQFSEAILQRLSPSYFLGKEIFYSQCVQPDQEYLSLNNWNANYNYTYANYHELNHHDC
# Outline: as §1
# ELF4 = ELF4 (Homo sapiens, UniProt Q99607 1-663); conditions: protein: recombinant; tags: N-terminal GST; dsDNA, one strand shown
# ELF4, sequence (Q99607 whole entry): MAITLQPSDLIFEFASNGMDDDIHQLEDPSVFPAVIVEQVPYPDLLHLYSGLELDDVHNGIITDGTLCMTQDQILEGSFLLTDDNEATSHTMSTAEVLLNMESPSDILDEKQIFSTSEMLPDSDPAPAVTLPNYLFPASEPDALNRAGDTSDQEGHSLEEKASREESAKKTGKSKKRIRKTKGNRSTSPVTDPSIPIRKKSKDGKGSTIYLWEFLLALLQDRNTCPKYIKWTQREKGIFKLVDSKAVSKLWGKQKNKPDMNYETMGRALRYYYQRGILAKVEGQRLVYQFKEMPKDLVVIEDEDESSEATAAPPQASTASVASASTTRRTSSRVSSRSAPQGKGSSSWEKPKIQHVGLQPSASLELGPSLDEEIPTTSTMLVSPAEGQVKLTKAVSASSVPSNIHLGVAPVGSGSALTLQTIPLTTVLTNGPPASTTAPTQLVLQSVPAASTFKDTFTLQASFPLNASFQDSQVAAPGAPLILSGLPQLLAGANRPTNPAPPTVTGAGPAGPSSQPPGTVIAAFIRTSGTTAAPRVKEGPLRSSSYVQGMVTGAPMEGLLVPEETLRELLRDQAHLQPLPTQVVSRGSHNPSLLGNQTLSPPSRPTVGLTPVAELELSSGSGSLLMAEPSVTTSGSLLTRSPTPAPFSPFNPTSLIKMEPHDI
# Outline: as §1
# ELK4 = target: T3, ELK4 (Homo sapiens, UniProt P28324-2 1-405); conditions: protein: recombinant; tags: N-terminal GST; dsDNA, one strand shown
# T3 sequence: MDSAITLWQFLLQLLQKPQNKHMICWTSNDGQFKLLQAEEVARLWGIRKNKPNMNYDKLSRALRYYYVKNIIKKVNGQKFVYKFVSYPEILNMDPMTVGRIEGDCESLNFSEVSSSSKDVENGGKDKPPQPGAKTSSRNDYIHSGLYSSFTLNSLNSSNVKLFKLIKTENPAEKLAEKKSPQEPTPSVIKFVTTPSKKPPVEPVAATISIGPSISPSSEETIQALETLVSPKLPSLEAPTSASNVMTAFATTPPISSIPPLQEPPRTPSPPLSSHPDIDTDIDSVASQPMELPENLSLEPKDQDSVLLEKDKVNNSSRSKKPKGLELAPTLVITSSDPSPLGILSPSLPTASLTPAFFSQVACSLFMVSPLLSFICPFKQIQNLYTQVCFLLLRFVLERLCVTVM
# Outline: as §1
# ETV2 = target: T4, ETV2 (Homo sapiens, UniProt O00321 1-342); conditions: protein: recombinant; tags: N-terminal GST; dsDNA, one strand shown
# T4 sequence: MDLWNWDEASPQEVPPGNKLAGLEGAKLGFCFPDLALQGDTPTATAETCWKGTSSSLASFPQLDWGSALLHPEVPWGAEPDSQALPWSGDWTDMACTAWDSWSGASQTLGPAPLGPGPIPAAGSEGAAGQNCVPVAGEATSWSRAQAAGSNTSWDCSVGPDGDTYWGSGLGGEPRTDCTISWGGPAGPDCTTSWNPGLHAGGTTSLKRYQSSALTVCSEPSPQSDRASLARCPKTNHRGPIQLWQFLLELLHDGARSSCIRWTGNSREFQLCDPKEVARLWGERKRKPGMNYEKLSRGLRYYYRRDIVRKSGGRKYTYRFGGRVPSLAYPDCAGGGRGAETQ
# Outline: as §1
# ELF3 = target: T5, ELF3 (Homo sapiens, UniProt P78545 1-371); conditions: protein: recombinant; tags: N-terminal GST; dsDNA, one strand shown
# T5 sequence: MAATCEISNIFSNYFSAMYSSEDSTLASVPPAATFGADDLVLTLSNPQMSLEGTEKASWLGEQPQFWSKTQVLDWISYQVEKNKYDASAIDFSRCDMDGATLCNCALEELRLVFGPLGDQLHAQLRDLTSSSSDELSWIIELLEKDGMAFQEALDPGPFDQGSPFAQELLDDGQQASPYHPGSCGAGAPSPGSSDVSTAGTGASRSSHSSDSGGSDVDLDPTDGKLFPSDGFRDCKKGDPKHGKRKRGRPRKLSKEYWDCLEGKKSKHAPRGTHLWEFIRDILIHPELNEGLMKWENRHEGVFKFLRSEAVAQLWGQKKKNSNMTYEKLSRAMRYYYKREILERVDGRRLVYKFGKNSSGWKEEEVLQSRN
# Outline: as §1
# CRX = CRX (Homo sapiens, UniProt O43186 1-299); conditions: protein: recombinant; tags: N-terminal GST; dsDNA, one strand shown
# CRX, sequence (O43186 whole entry): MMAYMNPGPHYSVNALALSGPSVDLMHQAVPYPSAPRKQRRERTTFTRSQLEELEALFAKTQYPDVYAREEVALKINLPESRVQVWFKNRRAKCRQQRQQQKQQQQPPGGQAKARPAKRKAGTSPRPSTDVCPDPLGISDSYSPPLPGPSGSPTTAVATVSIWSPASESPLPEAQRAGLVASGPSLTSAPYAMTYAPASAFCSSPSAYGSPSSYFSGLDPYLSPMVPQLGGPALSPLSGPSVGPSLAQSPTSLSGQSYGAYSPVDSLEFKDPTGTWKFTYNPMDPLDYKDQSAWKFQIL
# Outline: as §1
# ETV1 = ETV1 (Homo sapiens, UniProt P50549 1-477); conditions: protein: recombinant; tags: N-terminal GST; dsDNA, one strand shown
# ETV1, sequence (P50549 whole entry): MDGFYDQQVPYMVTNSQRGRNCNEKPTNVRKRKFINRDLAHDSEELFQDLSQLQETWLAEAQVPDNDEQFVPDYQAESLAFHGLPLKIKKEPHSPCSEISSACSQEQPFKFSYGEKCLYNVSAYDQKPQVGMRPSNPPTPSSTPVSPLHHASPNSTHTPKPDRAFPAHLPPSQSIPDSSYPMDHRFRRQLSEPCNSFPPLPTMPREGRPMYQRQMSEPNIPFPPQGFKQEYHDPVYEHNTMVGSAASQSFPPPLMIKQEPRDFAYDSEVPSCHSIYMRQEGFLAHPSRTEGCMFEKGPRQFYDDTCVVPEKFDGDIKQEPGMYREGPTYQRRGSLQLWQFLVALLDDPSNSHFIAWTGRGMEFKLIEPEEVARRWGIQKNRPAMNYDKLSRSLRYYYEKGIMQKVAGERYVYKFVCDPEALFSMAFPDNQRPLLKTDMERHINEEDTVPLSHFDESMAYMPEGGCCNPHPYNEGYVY
# Outline: as §1
sequence,measurement,setting,value
TTTAAA,binding signal,FEV,"1.25 fold enrichment (6-mer frequency, TF over GST control)"
same,binding signal,ETV5,"1.21 fold enrichment (6-mer frequency, TF over GST control)"
same,binding signal,HSF1,"1.64 fold enrichment (6-mer frequency, TF over GST control)"
same,binding signal,SPIC,"1.02 fold enrichment (6-mer frequency, TF over GST control)"
same,binding signal,ELF4,"1.19 fold enrichment (6-mer frequency, TF over GST control)"
same,binding signal,ELK4,"1.37 fold enrichment (6-mer frequency, TF over GST control)"
same,binding signal,ETV2,"1.44 fold enrichment (6-mer frequency, TF over GST control)"
same,binding signal,ELF3,"1.28 fold enrichment (6-mer frequency, TF over GST control)"
same,binding signal,CRX,"2.15 fold enrichment (6-mer frequency, TF over GST control)"
same,binding signal,ETV1,"1.2 fold enrichment (6-mer frequency, TF over GST control)"
